Data as given in PubChem BioAssay (NCATS).
Inconclusive results are not listed. Entries that show only a call come without a potency. The source made the active and inactive calls. Calls come from the whole dose curve; as a rule, active = well fitted curve in the direction sought with a large enough effect; inconclusive = small, poorly fitted or top-dose-only effect, or another doubt; inactive = no such curve, though single readings can be large; an effect the other way counts as inactive or inconclusive.

Experiments:
[1] = qHTS of pediatric cancer cell lines to identify multiple opportunities for drug repurposing: Primary screen for BT-37 cells (AID 1347094); note: series mostly up to about 57 µM
Method in brief: (§1)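 Viability was measured as metabolically active cells after 48 hours of treatment, read by CellTiter-Glo luminescence. Compounds were tested at multiple final concentrations, giving concentration-response curves.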

[2] = qHTS of pediatric cancer cell lines to identify multiple opportunities for drug repurposing: Primary screen for NB-EBc1 cells (AID 1347095)
Method in brief: as §1

[3] = qHTS of pediatric cancer cell lines to identify multiple opportunities for drug repurposing: Primary screen for U-2 OS cells (AID 1347096); note: nearly all actives have a fitted effect of over 50% in size
Method in brief: (§2)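 Cells (500-1,000/well) rested 5 h, then received compounds for 48 h; metabolically active cells were measured by CellTiter-Glo luminescence. Final concentrations spanned up to 46 µM (MIPE, 11-point) or 0.59 nM-46 µM (NPC, 8-point) in primary screens, 11-point in follow-ups.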

[4] = qHTS of pediatric cancer cell lines to identify multiple opportunities for drug repurposing: Primary screen for Saos-2 cells (AID 1347097); note: nearly all actives have a fitted effect of over 40% in size
Method in brief: as §1

[5] = qHTS of pediatric cancer cell lines to identify multiple opportunities for drug repurposing: Primary screen for SK-N-SH cells (AID 1347098);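 note: DMSO served as neutral control and bortezomib at 2.3 µM as positive control; nearly all actives have a fitted effect of over 65% in size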
Method in brief: as §2

[6] = qHTS of pediatric cancer cell lines to identify multiple opportunities for drug repurposing: Primary screen for NB1643 cells (AID 1347099); note: nearly all actives have a fitted effect of over 50% in size
Method in brief: as §1

[7] = qHTS of pediatric cancer cell lines to identify multiple opportunities for drug repurposing: Primary screen for BT-12 cells (AID 1347101); note: nearly all actives have a fitted effect of over 25% in size
Method in brief: as §2

[8] = qHTS of pediatric cancer cell lines to identify multiple opportunities for drug repurposing: Primary screen for Rh18 cells (AID 1347102); note: nearly all actives have a fitted effect of over 65% in size
Method in brief: as §2

[9] = qHTS of pediatric cancer cell lines to identify multiple opportunities for drug repurposing: Primary screen for OHS-50 cells (AID 1347103); note: nearly all actives have a fitted effect of over 40% in size
Method in brief: as §2

[10] = qHTS of pediatric cancer cell lines to identify multiple opportunities for drug repurposing: Primary screen for LAN-5 cells (AID 1347100); note: potency is the fitted concentration of half-maximal effect
Method in brief: as §2

Row | Structure (SMILES) | Potency [1] | Potency [2] | Potency [3] | Potency [4] | Potency [5] | Potency [6] | Potency [7] | Potency [8] | Potency [9] | Potency [10]
1 | CNCC(=O)c1ccc(O)c(O)c1 | inactive | inactive | inactive | inactive | inactive | inactive | inactive | inactive | inactive | –
2 | C#C[C@]1(O)CC[C@H]2[C@@H]3CCC4=CC(=O)CC[C@]4(C)[C@H]3CC[C@@]21C | inactive | inactive | inactive | inactive | inactive | inactive | inactive | inactive | inactive | inactive
3 | Clc1ccccc1N1CCNCC1 | inactive | inactive | inactive | inactive | inactive | inactive | inactive | inactive | inactive | –
4 | CN1C(=O)CCS(=O)(=O)C1c1ccc(Cl)cc1 (stereo unspecified) | inactive | inactive | inactive | inactive | inactive | inactive | inactive | inactive | inactive | inactive
5 | CCC1(CC)C(=O)C=CNC1=O | inactive | – | inactive | inactive | inactive | inactive | inactive | inactive | inactive | inactive
6 | NNc1ccccc1 | inactive | inactive | inactive | inactive | inactive | inactive | inactive | inactive | inactive | –
7 | O=C1OC(CCN2CCCCC2)OC1(c1ccccc1)c1ccccc1 (stereo unspecified) | inactive | inactive | inactive | inactive | – | – | inactive | inactive | inactive | 4.73 µM (active)
8 | CC[N+]1(CC)CCC(OC(=O)C(O)(c2ccccc2)c2ccccc2)C1 (stereo unspecified) | inactive | inactive | inactive | inactive | inactive | inactive | inactive | inactive | inactive | –
9 | COc1cc(CCN)cc(OC)c1OC | inactive | inactive | inactive | inactive | – | inactive | inactive | inactive | inactive | –
10 | O=C(N/N=C/c1ccc([N+](=O)[O-])o1)c1cc([N+](=O)[O-])cc([N+](=O)[O-])c1O | inactive | – | inactive | inactive | inactive | inactive | inactive | inactive | inactive | inactive
11 | NC(=O)CS(=O)C(c1ccccc1)c1ccccc1 (stereo unspecified) | inactive | – | inactive | inactive | inactive | inactive | inactive | inactive | inactive | inactive
12 | CCCN(CCC)C(=O)Cc1c(-c2ccc(Cl)cc2)nc2ccc(Cl)cn12 | inactive | inactive | inactive | inactive | inactive | – | – | inactive | – | inactive
